# High-throughput results deposited in PubChem BioAssay by National Center for Advancing Translational Sciences (NCATS).
# TDP1 cell noCPT: qHTS for Inhibitors of human tyrosyl-DNA phosphodiesterase 1 (TDP1): qHTS in cells in absence of CPT; DT40 Tdp1-/- hTDP1 cells, no CPT, ATP luminescence, 48 h; Potency, µM (doses to about 46.2 µM), for inactives: at the highest dose activity change, negative = growth inhibition, usual class: inhibitors; 420,000 tested, 15% active; also: % is scaled to controls: 0 for no effect and ±100 for the full control effect; nearly all actives have a fitted effect of over 55% in size
#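 Compound effects on proliferation are scored in DT40 Tdp1-/-;hTDP1 cells in the absence of CPT. ATP levels (CellTiter-Glo luminescence) are recorded after a ≥48 hr, 37 °C incubation.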
# ClpP mod: qHTS Assay for Activators of ClpP | 340,000 tested, 1.9% active | purified B. subtilis ClpP, FRET peptide cleavage, 20 min | ATP-dependent Clp protease proteolytic subunit (Bacillus subtilis (strain 168)), P80244 | Potency, µM (highest dose often 57.5 µM), without a hit: at the highest dose activity change, negative = active; active = well fitted falling curve with a large enough effect; inconclusive = small, poorly fitted or top-dose-only effect; inactive = no such curve, though single readings can be large or run the other way; also: the source files actives as falling curves though it sought activators and does not explain the sign; nearly all actives have a fitted effect of over 65% in size
# Target sequence (P80244 whole entry, looked up): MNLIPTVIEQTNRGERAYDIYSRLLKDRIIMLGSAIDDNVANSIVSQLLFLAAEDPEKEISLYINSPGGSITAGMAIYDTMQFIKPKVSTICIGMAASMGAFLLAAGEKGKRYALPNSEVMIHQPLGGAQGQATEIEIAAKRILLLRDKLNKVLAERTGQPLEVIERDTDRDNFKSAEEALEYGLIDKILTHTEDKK
#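 FRET quenching reversal measured ClpP activation: 10 microg/mL B. subtilis ClpP at pH 8 with the FRET-FV decapeptide, read at 430 nm after 320 nm excitation. The 20-min minus 0-min signal was scaled between DMSO/no-enzyme wells and ADEP (5.8 microM final).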
# TDP1 inh: blocks human tyrosyl-DNA phosphodiesterase 1; Q9NUW8; recombinant TDP1, AlphaScreen DNA substrate cleavage; Potency, µM (doses to about 130 µM), for inactives: at the highest dose activity change, negative = inhibition, usual class: inhibitors; 350,000 tested, 0.28% active; also: % is scaled to controls: 0 for no effect and ±100 for the full control effect; nearly all actives have a fitted effect of over 40% in size
#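 Here, a 5' biotin and 3' phosphotyrosine-FITC DNA oligonucleotide reports Tdp1 activity: intact substrate bridges AlphaScreen beads, while cleavage leaves a 3' phosphate and drops signal. All incubations at room temperature.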
# DT40 TDP1 CPT: DT40-hTDP1 cell growth loss with CPT; chicken DT40 Tdp1-/-;hTDP1 cells + 20 nM CPT, ATP luminescence, 48 h; 420,000 tested, 12% active; AID 686979; Potency, µM (highest dose often 46.2 µM), for inactives: at the highest dose activity change, negative = growth inhibition, most hits filed as inhibitors; also: % is scaled to controls: 0 for no effect and ±100 for the full control effect; nearly all actives have a fitted effect of over 55% in size
#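 Cell growth measured by CellTiter-Glo luminescence after a minimum 48 h, 37 C compound exposure with 20 nM CPT in Tdp1-knockout DT40 cells stably expressing hTDP1, seeded 400/well; qHTS titration format.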
# An asterisk follows results filed as active; ? = inconclusive; / = no result given; [ ] = remark or other dose. This is a sample that favours compounds with a hit; in the whole collection about 17% have one here. Unless noted, calls follow the shape of the dose curve; as a rule, active = well fitted curve in the direction sought with a large enough effect; inconclusive = small, poorly fitted or top-dose-only effect, or another doubt; inactive = no such curve, though single readings can be large; an effect the other way counts as inactive or inconclusive. Potency is read from the fitted curve at half-maximal effect.
SMILES,TDP1 cell noCPT,ClpP mod,TDP1 inh,DT40 TDP1 CPT
Cc1ccc(-n2nc(C(=O)N(C)Cc3ccccc3)c3c4ccccc4n(C)c3c2=O)cc1,9.2µM*,-7%,-3%,23µM*
Cc1ccc(C)c(Cn2c(=O)n(Cc3ccc4c(c3)OCO4)c(=O)c3oc4ccccc4c32)c1,-13%,-3%,5%,-6%
COc1ccc(NC(=O)c2c(C)oc3ccc(O)c(CN4CCCC(C)C4)c23)cc1Cl (stereo not given),16µM*,-1%,9%,23µM*
Cn1c(=O)c(C(=O)COC(=O)c2cc(-c3ccccc3)nc3ccccc23)c(N)n(Cc2ccccc2)c1=O,/,/,8%,/
Cc1ccccc1-n1c(C)cc(/C=N/Nc2ccc([N+](=O)[O-])cn2)c1C,?,?,7%,26µM*
CC(C)C(=O)Nc1cccc(COc2ccc(CN(CCc3ccccc3)C(=O)OC(C)(C)C)cc2)c1,13µM*,-3%,/,26µM*
O=C(NC1CCCCCC1)c1ccc2c(c1)sc1nc(-c3ccc(F)cc3)cn12,6.5µM*,?,-3%,?
Cc1csc2nc(-c3cccc(NC(=O)c4ccccc4F)c3)cn12,?,-12%,5%,?
COc1ccc(NC(=O)CSc2ncc(-c3ccc(F)cc3)n2Cc2ccco2)cc1,16µM*,-1%,8%,13µM*
COC(=O)c1ccccc1SC1CC(=O)N(c2ccccc2)C1=O (stereo not given),-26%,-1%,3%,?
COc1cc(F)c(S(=O)(=O)N2CCN(S(=O)(=O)c3ccc(N)cc3)CC2)c(F)c1,/,/,1%,/
COC(CNC(=O)C1CC(=O)N(CCc2ccccc2)C1)OC (stereo not given),-10%,1%,0%,21%
COc1ccc2[nH]c(=O)c(CN(c3ccccc3)S(=O)(=O)c3ccccc3)cc2c1,21µM*,-9%,3%,?
CCOc1ccc(N2C(=O)CC(Sc3n[nH]c(-c4ccccc4)n3)C2=O)cc1 (stereo not given),7.3µM*,0%,7%,7.3µM*
COc1ccc(N(CC(=O)NCc2ccccc2Cl)S(=O)(=O)c2c(C)noc2C)cc1,-25%,0%,1%,-10%
CC(C)NC(=O)c1cc(-n2cnnc2)ccc1Cl,14%,0%,-4%,-4%
COc1ccc(-c2cn3c(n2)sc2cc(C(=O)NC4CCCCCC4)ccc23)cc1,7.3µM*,-15%,0%,?
O=[N+]([O-])c1ccc(/C=N/Nc2nc(N3CCCCCC3)nc(N3CCCCCC3)n2)o1,?,1%,5%[56.1 µM],26µM*
CCC(=O)OC1CC(C)N(C(=O)c2ccccc2)c2ccc(C)cc21 (stereo not given),14µM*,1%,-5%,11µM*
CCn1c(CC(=O)Nc2ccccc2Cl)nnc1SCC(=O)NC1CCCC1,-7%,/,/,4%
Cc1cccc(NC(=O)c2cccc(N3C(=O)C4C5C=CC(C6CC56)C4C3=O)c2)c1 (stereo not given),15µM*,-1%,3%[56.1 µM],?
CC(C)(C)c1ccc(C(=O)c2c[nH]c(C(=O)NCC3CCCO3)c2)cc1 (stereo not given),15µM*,-1%,2%,?
O=C(NCC(c1cccnc1)N1CCc2ccccc21)c1ccc(F)cc1 (stereo not given),18µM*,1%,3%,23µM*
Cc1ccc(N=Cc2ccc[nH]2)c(O)c1,?,-1%,10%,21µM*
N#CC1=C(N)N2C(=C(C#N)C1c1ccccc1)Sc1ccccc12 (stereo not given),/,/,5%,/
SMILES,TDP1 cell noCPT,ClpP mod,TDP1 inh,DT40 TDP1 CPT
Cc1[nH]nc(-c2cccnc2)c1N=NN(C)C,1.5µM*,-1%,/,0.82µM*
COc1cc(C2NC(=O)c3c(sc4c3CCN(C)C4)N2)cc(Br)c1OC(=O)c1ccc(C)cc1 (stereo not given),?,4%,5%[12.3 µM],?
O=C(NCc1ccncc1)c1cnn(-c2nccc(-c3cc4ccccc4o3)n2)c1C1CC1,-28%,/,/,?
CC(C)C(C)/C=C/C(C)C1CCC2C3=CC=C4CC(O)CCC4(C)C3CCC21C (stereo not given),-19%,/,-7%[56.1 µM],-1%
COCCn1ccc2c(OCC(=O)NCc3ccccc3)cccc2c1=O,4%,-30%,0%,10%
Cc1ccc(Nc2nc(N)c([N+](=O)[O-])c(NCCO)n2)cc1C,-24%,-1%,4%,10%
CCOC(=O)Nc1cccc(OCC(=O)Nc2ccccc2OC)c1,?,0%,-1%,-21%
C/C(CC(=O)NCc1ccco1)=N\NC(=O)c1ccc([N+](=O)[O-])cc1Cl,-10%,/,10%,6%
CCOC(=O)C1C(C(=O)OC)=C(CC(C)C)c2ccccc2N1S(=O)(=O)C(F)(F)F (stereo not given),/,/,-11%,/
COc1ccc2[nH]c3c(c2c1)CCN1C(=O)C(CC(=O)NC(C)(C)C)C[C@H](C(=O)N2CCOCC2)[C@@]31CCC1CCCC1 (stereo not given in full),-26%,0%,2%[56.1 µM],-29%
CCCC(=O)OCc1cnc(C)c2oc(=O)c(C(=O)Nc3ccc(F)cc3C)cc12,-36%,-12%,9%,?
CCC(Sc1ccc(Cl)cc1)C(=O)Nc1nnc(-c2cccc([N+](=O)[O-])c2)s1 (stereo not given),13µM*,-3%,3%,?
CCC1OC(=O)C(C)[C@@H](O[C@H]2C[C@@](C)(OC)C(O)C(C)O2)C(C)[C@@H](O[C@@H]2OC(C)CC(N(C)C)C2O)[C@@](C)(O)CC(C)CN(C)C(C)C(O)[C@]1(C)O (stereo not given in full),?,/,-8%[56.1 µM],?
O=c1c2ccccc2nc2n1CCN2Cc1ccc(Cl)cc1,?,?,0%,18µM*
CC(C)(C)OC(=O)NC(Cc1ccccc1)C(=O)O (stereo not given),6%,-3%,0%,5%
CC(C)(C)c1ccc(CC(=O)N2CCC2(C)C(=O)Nc2ccc3[nH]ncc3c2)cc1 (stereo not given),9.2µM*,0%,/,15µM*
CO/N=C(\C(=O)NC1C(=O)N2C(C(=O)OCOC(=O)C(C)(C)C)=C(/C=C\c3scnc3C)CSC12)c1csc(N)n1 (stereo not given),/,/,7%,/
Cc1cccc(CS(=O)(=O)c2ncc(Cl)c(C(=O)Nc3nc4ccc(F)cc4s3)n2)c1,2.3µM*,2%,-2%,2.3µM*
CN(C)CCN=Cc1c(O)n(-c2ccc(S(=O)(=O)N3CCOCC3)cc2)c(=O)c2ccccc12,-13%,/,2%,-3%
CCCCOCCCNC(=O)C[C@@H]1C[C@@]2(C(=O)OC)CCCCC=C2N(Cc2cccc3ccccc23)C1=O,21µM*,0%,/,?
CNS(=O)(=O)c1cn(CC(=O)N2CCN(c3cccc(Cl)c3)CC2)cc1S(=O)(=O)NC,26µM*,0%,-3%,?
